{
  "source": "ChEMBL document CHEMBL3988442",
  "about": "“University of Dundee, Small-Polar-MMV Screening Library” (2021)",
  "note": "About 1,200 (3.2%) of roughly 38,000 compounds showed an effect of 50% or more. The median lay at about -58%. For the sample, strong results were picked, then their nearest neighbours and some compounds at random.",
  "data": [
    {"test_system": "Plasmodium falciparum", "experiment": "Calibr Malaria Delayed Death Assay SOP", "assay_type": "functional, organism-based", "set-up": "scale not given: in the data most compounds retested in dose-response had high values", "conditions": "concentration 4.99e-06 (unit not given; other assays of the set use mol/L)", "units": {"Percent Effect": "%"}, "values": [
      {"compound": "CN1CCC(NCC2(O)CCCN(Cc3ccccc3F)C2=O)CC1", "note": "(stereo not given)", "Percent Effect": 4.135},
      {"compound": "Cc1nn(C)c(N2CCOCC2)c1CNCC1CCS(=O)(=O)C1", "note": "(stereo not given)", "Percent Effect": -69.07},
      {"compound": "I.c1ccc(OCCNC2=NCCCN2)cc1", "Percent Effect": 17.05},
      {"compound": "CN1C(=O)C[C@H]2[C@H]1CCN2Cc1cccc(C#N)c1.O=C(O)C(F)(F)F", "Percent Effect": -78.57},
      {"compound": "O=C(NCc1cccnc1N1CCCC(O)C1)c1ccsc1", "note": "(stereo not given)", "Percent Effect": -31.1},
      {"compound": "C[C@]1(O)CN(Cc2ncccc2F)CC[C@@H]1Oc1cccc(F)c1", "Percent Effect": -43.28},
      {"compound": "COCC(=O)NCC1CCN(Cc2ccsc2)CC1", "Percent Effect": -175},
      {"compound": "Cc1cccc(CN(C(=O)CCn2cncn2)C(C)C)c1", "Percent Effect": -52.83},
      {"compound": "CCCc1n[nH]c(C2CN(C(=O)CCn3ccccc3=O)CCO2)n1", "note": "(stereo not given)", "Percent Effect": -67.64},
      {"compound": "CCC(OC)C(=O)NCc1cc2n(n1)CCCN(C1CCCCC1)C2", "note": "(stereo not given)", "Percent Effect": -16.19},
      {"compound": "Cc1nc[nH]c1CN1CCCN(c2nc3ccccc3s2)CC1", "Percent Effect": 54.13},
      {"compound": "CO[C@H]1CCN(C2CCC2)[C@@H]2CN(Cc3ccncc3)C[C@H]12.O=C(O)C(F)(F)F.O=C(O)C(F)(F)F.O=C(O)C(F)(F)F", "Percent Effect": -45.55},
      {"compound": "NCC1Cc2cccc(-c3nccc(N4CCC(O)CC4)n3)c2O1", "note": "(stereo not given)", "Percent Effect": 16.4},
      {"compound": "CS(=O)(=O)c1ccc(NC(=O)NC2(c3cccc(F)c3)CC2)cc1", "Percent Effect": -42.46},
      {"compound": "COCCNC(=O)c1ccc2c(=O)n3c(nc2c1)CCCCCC3", "Percent Effect": -86.41},
      {"compound": "CCS(=O)(=O)Nc1cnn(Cc2cccc(Cl)c2)c1", "Percent Effect": -156.5},
      {"compound": "CN1CCC2(CC1)CN(Cc1ccc(C3CCCCO3)o1)CCCN2C", "note": "(stereo not given)", "Percent Effect": 80.31},
      {"compound": "COc1c(CNC2CCc3cc(F)ccc32)c(C)nn1C.Cl", "note": "(stereo not given)", "Percent Effect": 26.33},
      {"compound": "CCC(O)CN1CCN(C(=O)Cc2cc(Cl)ccc2OC)CC1", "note": "(stereo not given)", "Percent Effect": -20.59},
      {"compound": "COc1cccc(CN(C)Cc2ccccc2C#N)c1OC", "Percent Effect": -10.45},
      {"compound": "Cc1noc(C)c1C(=O)NCC(c1ccsc1)N(C)C", "note": "(stereo not given)", "Percent Effect": -8.165},
      {"compound": "CCc1[nH]c2c(CNc3cc(C)nc(NC)n3)cc(C)cc2c1C", "Percent Effect": 84.97},
      {"compound": "Cc1cccc2c(CCNC(=O)NCC[S+](C)[O-])c[nH]c12", "note": "(stereo not given)", "Percent Effect": -101.3},
      {"compound": "CCCn1nccc1C(=O)Nc1nc(C)c(C)s1", "Percent Effect": -95.22},
      {"compound": "Cc1cc(C(=O)N2CCCC(c3cc(C(F)(F)F)[nH]n3)C2)[nH]n1", "note": "(stereo not given)", "Percent Effect": -117},
      {"compound": "Cc1c(C)n(CC(O)CN2CCC(C)CC2)c2c(Cl)cccc12", "note": "(stereo not given)", "Percent Effect": 82.43},
      {"compound": "COc1ccc(NC(=O)c2cnc(N3CCN(C)CC3)nc2C)cc1", "Percent Effect": -110.8},
      {"compound": "CCN1CCN(c2ccc(F)cc2C(C)NCc2nc(C)no2)CC1", "note": "(stereo not given)", "Percent Effect": 4.183},
      {"compound": "Cc1ccc(S(=O)(=O)N2CCN(Cc3ccncc3)CC2)c(Cl)c1", "Percent Effect": 0.628},
      {"compound": "CC(C)c1cc(-c2cnn(C)c2C2CC2)c(C#N)c(N)n1", "Percent Effect": -61.18},
      {"compound": "COCCn1cc(CC(=O)Nc2cc(C)n(C)n2)c2ccccc21", "Percent Effect": -50.35},
      {"compound": "CCN1CCN(S(=O)(=O)c2cc(C)c(Cl)cc2Cl)CC1", "Percent Effect": 62.85},
      {"compound": "Cc1cccc(C2CCCCCN2Cc2cn(C)nc2C)c1", "note": "(stereo not given)", "Percent Effect": 32.86},
      {"compound": "Cn1cc(CNCCNC(=O)Cc2ccccc2)c(-c2cccnc2)n1", "Percent Effect": 7.378},
      {"compound": "O=C(c1csnn1)N1CCCC(n2cncn2)C1", "note": "(stereo not given)", "Percent Effect": -97.91},
      {"compound": "O=C(Nc1cccc(OCC(F)F)n1)c1ccncc1", "Percent Effect": -44.55},
      {"compound": "Cc1cc(C)c2cc(CNCc3cccnc3)c3nn(C)c(=O)n3c2c1", "Percent Effect": 28.22},
      {"compound": "CN(C)C(=O)Cc1ccc(-c2cccc3c2CCNC3)cc1", "Percent Effect": -89.76},
      {"compound": "CC1CCCN(c2ncc(C(=O)NCc3ccc(F)c(Cl)c3)c(N)n2)C1", "note": "(stereo not given)", "Percent Effect": -82.32},
      {"compound": "CC(C)n1cnnc1CCNCc1cn(CCC(N)=O)c2ccccc12", "Percent Effect": -17.79},
      {"compound": "Cc1ccc(Sc2ccc(CN3CCC4(CCCNC4=O)C3)o2)cc1", "note": "(stereo not given)", "Percent Effect": 71.68},
      {"compound": "CC(C)N(C)CC(=O)NCc1ccccc1N1CCN(C)CC1", "Percent Effect": 43.49},
      {"compound": "O=C1CC2(CCN(CCCF)CC2)CN1Cc1cc(F)cc(F)c1", "Percent Effect": 33.68},
      {"compound": "Cc1cc(CN2CCC(CNS(=O)(=O)c3ccc(Br)s3)CC2)c(C)o1", "Percent Effect": 91.4},
      {"compound": "Cn1ncc2c(N[C@@H]3C[C@@H]4CC[C@H]3C4)nc(-c3ccncc3)nc21", "Percent Effect": -96.32},
      {"compound": "O=C(CCc1nc2ccccc2[nH]1)Nc1ccc2c(c1)OCC(=O)N2", "Percent Effect": -185.4},
      {"compound": "COc1ccc(C)cc1NC(=O)Nc1cnc(N2CCOCC2)nc1", "Percent Effect": 6.993},
      {"compound": "CN1[C@H](Cn2cncn2)C[C@@H]2CN(Cc3cccc(C#N)c3)CC[C@@H]21.O=C(O)C(F)(F)F.O=C(O)C(F)(F)F", "Percent Effect": -71.32},
      {"compound": "O=C(NC1CCN(c2ccccc2OC(F)F)C1)c1cccnc1", "note": "(stereo not given)", "Percent Effect": -43.56},
      {"compound": "CCN(CC)S(=O)(=O)c1ccc(CNC(=O)N2CCC(C#N)CC2)cc1", "Percent Effect": -96.87}
    ]}
  ]
}
